# Measurements reported in the supplement of paper PMC8728848.
# This is one part of a sample in which the strongest signals are shown more often than they occur.
# Tests used:
# Experiment in all cases: glycan array binding signal (z-score within array); higher = stronger binding
# Settings in all cases: glycan notation: IUPAC condensed, linker removed
# [1] = molecular target: Fuc(a1-2)Gal(b1-3)GalNAc(b1-4)[Neu5Ac(a2-3)]Gal(b1-4)Glc
# Outline: (§1)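 The Consortium for Functional Glycomics database supplied 3228 glycan arrays, of which those lacking an available protein sequence were dropped. The binding signal, a within-array Z-score, was averaged across arrays of the same protein sequence and across linkers. Negative scores can be read as non-binding.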
# [2] = molecular target: Fuc(a1-2)Gal(b1-3)[Fuc(a1-4)]GlcNAc(b1-3)[Fuc(a1-3)[Gal(b1-4)]GlcNAc(b1-6)]Gal(b1-4)Glc
# Outline: as §1
# [3] = molecular target: Fuc(a1-2)Gal(b1-4)GlcNAc(b1-2)Man(a1-3)[Fuc(a1-2)Gal(b1-4)GlcNAc(b1-2)Man(a1-6)]Man(b1-4)GlcNAc(b1-4)GlcNAc
# Outline: as §1
# [4] = molecular target: Fuc(a1-2)Gal(b1-4)GlcNAc(b1-2)Man(a1-3)[Fuc(a1-2)Gal(b1-4)GlcNAc(b1-2)Man(a1-6)]Man(b1-4)GlcNAc(b1-4)[Fuc(a1-6)]GlcNAc
# Outline: as §1
# [5] = molecular target: Fuc(a1-2)Gal(b1-4)GlcNAc(b1-3)Gal(b1-4)GlcNAc(b1-3)Gal(b1-4)GlcNAc
# Outline: as §1
# [6] = molecular target: Fuc(a1-2)Gal(b1-4)[Fuc(a1-3)]GlcNAc(b1-2)Man(a1-3)[Fuc(a1-2)Gal(b1-4)[Fuc(a1-3)]GlcNAc(b1-2)Man(a1-6)]Man(b1-4)GlcNAc(b1-4)GlcNAc
# Outline: as §1
# [7] = molecular target: Fuc(a1-2)Gal(b1-4)[Fuc(a1-3)]GlcNAc(b1-3)GalNAc
# Outline: as §1
# [8] = molecular target: Fuc(a1-2)[Gal(a1-3)]Gal(b1-4)GlcNAc
# Outline: as §1
# [9] = molecular target: Fuc(a1-2)[Gal(a1-3)]Gal(b1-4)GlcNAc(b1-2)Man(a1-3)[Fuc(a1-2)[Gal(a1-3)]Gal(b1-4)GlcNAc(b1-2)Man(a1-6)]Man(b1-4)GlcNAc(b1-4)GlcNAc
# Outline: as §1
# [10] = molecular target: Fuc(a1-2)[Gal(a1-3)]Gal(b1-4)GlcNAc(b1-2)Man(a1-3)[Fuc(a1-2)[Gal(a1-3)]Gal(b1-4)GlcNAc(b1-2)Man(a1-6)]Man(b1-4)GlcNAc(b1-4)[Fuc(a1-6)]GlcNAc
# Outline: as §1
# [11] = molecular target: Fuc(a1-2)[Gal(a1-3)]Gal(b1-4)[Fuc(a1-3)]GlcNAc(b1-3)GalNAc
# Outline: as §1
# [12] = molecular target: Fuc(a1-2)[GalNAc(a1-3)]Gal
# Outline: as §1
# [13] = molecular target: Fuc(a1-2)[GalNAc(a1-3)]Gal(b1-3)GalNAc(a1-3)[Fuc(a1-2)]Gal(b1-4)GlcNAc
# Outline: as §1
# [14] = molecular target: Gal(a1-3)Gal(b1-3)GlcNAc(b1-2)Man(a1-3)[Gal(a1-3)Gal(b1-3)GlcNAc(b1-2)Man(a1-6)]Man(b1-4)GlcNAc(b1-4)GlcNAc
# Outline: as §1
# [15] = molecular target: Gal(a1-3)Gal(b1-4)[Fuc(a1-3)]GlcNAc(b1-2)Man(a1-3)[Gal(a1-3)Gal(b1-4)[Fuc(a1-3)]GlcNAc(b1-2)Man(a1-6)]Man(b1-4)GlcNAc(b1-4)GlcNAc
# Outline: as §1
# [16] = molecular target: Gal(b1-3)GlcNAc(b1-2)Man(a1-3)[Gal(b1-3)GlcNAc(b1-2)Man(a1-6)]Man(b1-4)GlcNAc(b1-4)GlcNAc
# Outline: as §1
# [17] = molecular target: Gal(b1-3)GlcNAc(b1-2)Man(a1-3)[Gal(b1-3)GlcNAc(b1-2)Man(a1-6)]Man(b1-4)GlcNAc(b1-4)[Fuc(a1-6)]GlcNAc
# Outline: as §1
# [18] = molecular target: Gal(b1-3)[Fuc(a1-4)]GlcNAc(b1-3)Gal(b1-4)GlcNAc
# Outline: as §1
# [19] = molecular target: Gal(b1-3)[Neu5Ac(a2-6)]GlcNAc(b1-6)Gal(b1-4)Glc
# Outline: as §1
# [20] = molecular target: Gal(b1-4)GlcNAc(b1-3)Gal(b1-4)GlcNAc
# Outline: as §1
# [21] = molecular target: Gal4S(b1-4)GlcNAc
# Outline: as §1
# [22] = molecular target: Gal6S(b1-3)GlcNAc
# Outline: as §1
# [23] = molecular target: GalNAc(b1-3)Gal(a1-6)Gal(b1-4)Glc
# Outline: as §1
# [24] = molecular target: GalNAc(b1-4)GlcNAc
# Outline: as §1
# [25] = molecular target: GlcA(b1-3)GlcNAc
# Outline: as §1
# [26] = molecular target: GlcNAc(a1-4)Gal(b1-4)GalNAc
# Outline: as §1
# [27] = molecular target: GlcNAc(a1-4)Gal(b1-4)GlcNAc(b1-3)Gal(b1-4)[Fuc(a1-3)]GlcNAc(b1-3)Gal(b1-4)[Fuc(a1-3)]GlcNAc
# Outline: as §1
# [28] = molecular target: GlcNAc(b1-4)[GlcNAc(b1-6)]GalNAc
# Outline: as §1
# [29] = molecular target: Man(a1-3)[Man(a1-6)]Man
# Outline: as §1
# [30] = molecular target: Neu5Ac(a2-3)Gal(b1-3)[Neu5Ac(a2-3)Gal(b1-4)]GlcNAc
# Outline: as §1
# [31] = molecular target: Neu5Ac(a2-3)Gal(b1-4)GlcNAc(b1-3)Gal(b1-4)GlcNAc
# Outline: as §1
# [32] = molecular target: Neu5Ac(a2-3)Gal(b1-4)[Fuc(a1-3)]GlcNAc(b1-3)GalNAc
# Outline: as §1
# [33] = molecular target: Neu5Ac(a2-6)Gal(b1-4)GlcNAc(b1-2)Man(a1-3)[Man(a1-6)]Man(b1-4)GlcNAc(b1-4)GlcNAc
# Outline: as §1
# [34] = molecular target: Neu5Ac(a2-6)Gal(b1-4)GlcNAc(b1-2)Man(a1-6)[GlcNAc(b1-2)Man(a1-3)]Man(b1-4)GlcNAc(b1-4)GlcNAc
# Outline: as §1
# [35] = molecular target: Neu5Ac(a2-6)Gal(b1-4)GlcNAc(b1-3)Gal(b1-4)GlcNAc(b1-3)Gal(b1-4)GlcNAc
# Outline: as §1
# [36] = molecular target: Neu5Ac(a2-6)Gal(b1-4)GlcNAc(b1-3)GalNAc
# Outline: as §1
binder,measurement,setting,value
Gal 2 (Canis lupus) (protein) MSGKFEVMNMDMKLGGTLKIKGKIAGDADGFVINLGQGSDKLNLHFNPRFHESVIVCNSRNWGQEQRDKHMCFSPGSEVKFTVTFENDGFKVKLPDGHQLTFPNRLGHSHLSYLGVQGGLKVSSFKIE,glycan array binding signal (z-score),[1],-0.028
same,glycan array binding signal (z-score),[2],0.019
same,glycan array binding signal (z-score),[3],1.43
same,glycan array binding signal (z-score),[4],0.046
same,glycan array binding signal (z-score),[5],-0.156
same,glycan array binding signal (z-score),[6],0.795
same,glycan array binding signal (z-score),[7],0.409
same,glycan array binding signal (z-score),[8],0.681
same,glycan array binding signal (z-score),[9],15.5
same,glycan array binding signal (z-score),[10],6.28
same,glycan array binding signal (z-score),[11],0.088
same,glycan array binding signal (z-score),[12],-0.339
same,glycan array binding signal (z-score),[13],-0.173
same,glycan array binding signal (z-score),[14],0.082
same,glycan array binding signal (z-score),[15],0.339
same,glycan array binding signal (z-score),[16],0.14
same,glycan array binding signal (z-score),[17],0.051
same,glycan array binding signal (z-score),[18],0.099
same,glycan array binding signal (z-score),[19],-0.068
same,glycan array binding signal (z-score),[20],-0.157
same,glycan array binding signal (z-score),[21],1.7
same,glycan array binding signal (z-score),[22],-0.457
same,glycan array binding signal (z-score),[23],0.131
same,glycan array binding signal (z-score),[24],-0.029
same,glycan array binding signal (z-score),[25],2.91
same,glycan array binding signal (z-score),[26],-0.278
same,glycan array binding signal (z-score),[27],1.2
same,glycan array binding signal (z-score),[28],-0.114
same,glycan array binding signal (z-score),[29],0.15
same,glycan array binding signal (z-score),[30],-0.369
same,glycan array binding signal (z-score),[31],0.01
same,glycan array binding signal (z-score),[32],1.21
same,glycan array binding signal (z-score),[33],-0.076
same,glycan array binding signal (z-score),[34],-0.361
same,glycan array binding signal (z-score),[35],-0.293
same,glycan array binding signal (z-score),[36],0.102
